# Screens from PubChem.
# S2 tox = Viability Counterscreen for Primary qHTS for Inhibitors of ATXN expression | S2 cells (HEK-293 line with an ATXN2-luciferase reporter) viability, CellTiter-Fluor protease fluorescence, 24 h | Potency, µM (doses to about 56.7 µM), usual class: cytotoxic | hit rate 0.49% among 400,000 | AID 651635, 2014; also: nearly all actives have a fitted effect of over 40% in size
# ATXN2 expr inh = Primary qHTS for Inhibitors of ATXN expression; HEK-293 ATXN2-luciferase reporter, luminescence, 24 h; Potency, µM (titrated, usually from 57 µM), inactives show at the top dose activity change, negative = inhibition, usual class: inhibitors; hit rate 0.72% among 360,000; AID 1745845, 2022; also: % is scaled to controls: 0 for no effect and ±100 for the full control effect; nearly all actives have a fitted effect of over 55% in size
#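 ATXN2-luciferase reporter cells (luciferase flanked by upstream and downstream ATXN2 gene portions) were treated 24 h at 37 °C with compounds at up to 57 uM. SteadyGlo luminescence gave expression; GF-AFC fluorescence gave viability.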
# HTT aggregate = qHTS Multiplex Assay to Identify Dual Action Probes in a Cell Model of Huntington: Aggregate Formation (GFP) | hit rate 1.1% among 220,000 | AID 1688, 2009 | Potency, µM (doses to about 46.1 µM), without a hit: at the top dose activity change, negative = inhibition, usual class: inhibitors | PC12 HttQ103-GFP aggregates, Acumen cytometry, 40 h; also: % is scaled to controls: 0 for no effect and ±100 for the full control effect; nearly all actives have a fitted effect of over 60% in size
#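 Steps: seed 1500 PC12 HTTQ103-GFP cells/well; add tebufenozide, 100 nM final; add compound titration; add ATPLite reagent; quantify GFP aggregates by laser scanning cytometry.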
# TGFb SMAD3 inh = qHTS for Inhibitors of TGF-b; HepG2 CAGA-GFP TGF-b/SMAD3 reporter, GFP fluorescence, 18 h; TGF-beta stimulated, 500 pg/mL final; Potency, µM (series often up to 46.1 µM), for the others: top-dose activity, negative = inhibition, hits mostly inhibitors; hit rate 1.2% among 410,000; also: % is scaled to controls: 0 for no effect and ±100 for the full control effect; nearly all actives have a fitted effect of over 65% in size
#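 Per well, imaged GFP fluorescence of HEPG2 CAGA-GFP cells gives the signal; cells get compound, then TGF-beta (500 pg/mL final), 18 h at 37 degrees C; %Activity versus -TGF-beta and +DMSO controls.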
# HTT ATP protect = qHTS Multiplex Assay to Identify Dual Action Probes in a Cell Model of Huntington: Cytoprotection (ATP). hit rate 0.14% among 230,000. PC12 HTT-Q103 induced, cytoprotection, ATP luminescence, 40 h. Potency, µM (series often up to 56.4 µM), inactives show cytoprotection (ATP increase), most hits filed as activators; also: % of control where 0% means no effect; nearly all actives have a fitted effect of over 45% in size
#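 Rat PC12, Q103 Htt exon1-GFP fusion, ecdysone promoter; tebufenozide inducer 100 nM final; compound titration; qHTS, 1500 cells/well; ATPlite luminescent read.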
# HepG2 tox = qHTS for Inhibitors of TGF-b: Cytotox Counterscreen | HepG2 CAGA-GFP viability, ATP luminescence, 18 h | Potency, µM (highest dose often 46.1 µM), inactives show top-dose activity change, negative = cytotoxicity, hits mostly cytotoxic | hit rate 0.76% among 410,000 | AID 588856, 2011
#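 CellTiter-Glo luminescence gave cytotoxicity after 18 hours at 37 degrees C. The cells were HepG2 CAGA-GFP in 1% FBS DMEM, stimulated with 500 pg/mL TGF-beta after compound addition. %Activity was normalised to no-cell wells (complete cell-killing) and DMSO (no toxicity), and curves were fitted and classified.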
# Starred values were filed as active, the others as inactive; i = inactive; ? = inconclusive; nt = no result shown; ! = not confirmed by another sample; [ ] = another dose, or the depositor's remark. Shown are actives, neighbours in structure and some others; about 2.8% of the full set was active somewhere. Calls follow the shape of the dose curve; as a rule, active = well fitted curve in the direction sought with a large enough effect; inconclusive = small, poorly fitted or top-dose-only effect, or another doubt; inactive = no such curve, though single readings can be large; an effect the other way counts as inactive or inconclusive. Potency is read from the fitted curve at half-maximal effect.
SMILES,S2 tox,ATXN2 expr inh,HTT aggregate,TGFb SMAD3 inh,HTT ATP protect,HepG2 tox
CCC(=O)Oc1ccc2c(c1)CC[C@@H]1[C@@H]2CC[C@]2(C)[C@@H](OC(=O)CC)CC[C@@H]12,i,nt,nt,nt,nt,nt
CC1=C/C(=C\c2ccc(N(C)C)cc2)c2ccccc21,nt,nt,nt,-3%,nt,-7%
CCN1CCCC1CNCc1cc2ccc(SC)cc2nc1-c1cc(OC)ccc1OC (stereo unspecified),i,nt,nt,nt,nt,nt
Cc1cccc2sc(NNC(=O)c3ccc(S(=O)(=O)N4CCc5ccccc5C4)cc3)nc12,?,?,-16%,11µM*,nt,-34%
O=C(COc1ccccc1C(=O)Nc1ccccc1)Nc1cccc(Br)c1,nt,nt,nt,-27%,nt,-41%
CC(=O)NC(c1cc(Cl)c2cccnc2c1O)C(C)C (stereo unspecified),5µM*,5.6µM*,nt,6.3µM*,nt,-27%
COC(=O)c1cccc(C(=O)N2CCc3c(C(=O)OC)c(OCc4ccccn4)cc(=O)n3CC2)c1,i,nt,nt,nt,nt,nt
COc1ccc2c(c1)C(c1ccccc1C)CC(=O)O2 (stereo unspecified),nt,nt,nt,nt,-11%[96.6 µM],nt
O=C(CCS(=O)(=O)c1nc(-c2cccs2)cc(C(F)(F)F)n1)Nc1cc(Br)ccc1O,nt,nt,nt,2.5µM*,nt,6.3µM*
C/C(=C(\CCOC(=O)c1ccccc1)SS/C(CCOC(=O)c1ccccc1)=C(/C)N(C=O)Cc1cnc(C)nc1N)N(C=O)Cc1cnc(C)nc1N,i,nt,nt,nt,nt,nt
COc1ccc(S(=O)(=O)N2CCCN(CCC(=O)Nc3cccc(C(F)(F)F)c3)CC2)cc1,i,3%,-6%,-11%,-11%,0%
CCCCCCc1cc2cc(-c3nnc(-c4cc(OC)c(OC)c(OC)c4)o3)c(=O)oc2cc1O,nt,-19%,2.8µM*,60%,-4%[10 µM],6%
CCNC(=O)/C=C1\NC(C)(C)Cc2c1ccc1ccccc21,i,3%,-26%,-18%,-10%,-26%
COc1cc2c(C#N)c(N3CCCCC3)nc(N)c2c(N)n1,?,49%,11µM*,-5%,-32%,1%
COc1ccccc1-c1cc(C(F)(F)F)nc(S(=O)(=O)CCCC(=O)Nc2ccc(F)c(Cl)c2)n1,i,1%,nt,0%,nt,-4%
Cc1nn2c(NCCN(C)C)c3c(nc2c1-c1ccccc1)CCCC3,nt,-3%,-4%[9.22 µM],11µM*,14%[10 µM],-68%
Cc1cc(C)cc(OCC(=O)N2N=C(C(F)(F)F)CC2(O)C(C)(C)C)c1 (stereo unspecified),i,?,?,?,14%[10 µM],18µM*
C=CC[C@@H](CC(=O)N[C@H](CO)Cc1ccccc1)C(=O)N[C@H](COC(=O)[C@H](CC=C)CC(=O)OC(C)(C)C)Cc1c[nH]c2ccccc12,28µM*,?,nt,16µM*,nt,-38%
Cc1[nH]nc2ccc(-c3cncc(OC[C@@H](N)Cc4ccccc4)c3)cc12,nt,3.1µM*,nt,nt,nt,nt
COc1ccccc1NC(=O)c1c(C)cc(C)nc1SCC(=O)Nc1cccc(C)c1,?,-19%,nt,10µM*,nt,-21%
CCOc1ccc(CCNC(=O)CS(=O)(=O)Cc2nc(-c3cccc(Cl)c3)oc2C)cc1,i,-31%,nt,?,nt,-11%
CCCCNC(=O)[C@@H]1CC=C[C@@H]2CCN(C3CCCCC3)C(=O)[C@@H]21,nt,nt,nt,-28%,nt,-36%
Cn1c(=O)[nH]c(=O)c2[nH]c(N(Cc3ccccc3)Cc3ccccc3)nc21,?,?,3%,11µM*,-22%[0.074 µM],13µM*
CCc1c(C)sc2nc(C(C)C)nc(SCC(=O)N3CCc4ccccc4C3)c12,?,-25%,3.5µM*,-15%,-3%[10 µM],1%
O=C(NC1CCCC1)c1sc(=S)n2c1[nH]c(=O)c1ccccc12,i,?,8.9µM*,-13%,-42%,-32%
Cn1c(CSc2ncccn2)nnc1SCC(=O)N1CCCCC1,i,-6%,-1%,-10%,-8%[10 µM],-2%
